Shown are actives, neighbours in structure and some others; about 2.4% of the full set was active somewhere.
D2 ag-1: human D2 receptor agonism in beta-arrestin assay; P14416; DiscoveRx PathHunter D2 beta-arrestin, luminescence, 90 min; 100% = 57 uM dopamine signal; activation, % (test concentration not listed); 360,000 compounds, 0.084% hits; AID 624465; in the data active means activation above about 40%
Target sequence (P14416 whole entry, looked up): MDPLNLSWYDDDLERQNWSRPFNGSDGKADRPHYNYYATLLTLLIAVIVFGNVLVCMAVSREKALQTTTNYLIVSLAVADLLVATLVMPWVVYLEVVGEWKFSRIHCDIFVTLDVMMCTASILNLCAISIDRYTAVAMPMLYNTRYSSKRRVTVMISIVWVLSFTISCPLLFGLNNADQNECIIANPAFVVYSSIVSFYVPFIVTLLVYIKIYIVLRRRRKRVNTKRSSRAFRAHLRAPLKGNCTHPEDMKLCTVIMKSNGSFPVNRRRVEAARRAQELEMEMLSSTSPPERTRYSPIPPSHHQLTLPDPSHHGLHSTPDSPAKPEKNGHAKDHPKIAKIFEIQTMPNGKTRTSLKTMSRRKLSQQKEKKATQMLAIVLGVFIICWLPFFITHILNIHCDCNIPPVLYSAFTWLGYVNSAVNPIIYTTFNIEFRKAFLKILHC
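DiscoveRx PathHunter D2 beta-arrestin cells (2,100/well) attached overnight, then compound-stimulated 90 min at 37 C in HBSS/10 mM HEPES/0.1% Tween-20 buffer; beta-galactosidase complementation read by luminescence after 1 h at ambient temperature. Dopamine 57 uM final (EC100) as control.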
D2 ag-2: D2 dopamine receptor (human) agonism. activation, % at 2 µM. P14416. HEK293 T-REx D2 cells, calcium flux agonist mode. 340,000 compounds, 0.53% hits;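 active means activation over 3 SD above normal in the single-dose calcium agonist read, cut at about 30% in these data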; further: 0% is about no effect
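In this primary screen, compounds producing a positive calcium signal within 180 s of addition to tetracycline-induced, force-coupled HEK293 Trex D2 cells are flagged; cells are dye-loaded with a no-wash calcium kit beforehand.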
D2 PAM-1: positive allosteric modulators of human D2 dopamine receptor | P14416 | DiscoveRx D2 beta-arrestin cells, luminescence, 90 min; 100% = 57 uM dopamine signal | potentiation, % (test concentration not listed) | 360,000 compounds, 0.23% hits; in the data active means potentiation above about 50%
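PathHunter D2 cells, attached overnight at 37 deg C, received compound in DMSO plus dopamine at EC20 (50 nM final) for 90 min at 37 deg C. Beta-arrestin recruitment was read as luminescence after 1 h with detection reagent at ambient temperature.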
D2 antag: D2 dopamine receptor (human) antagonism | AID 485344 | 340,000 compounds, 2% hits | HEK293 TREx D2 cells, calcium flux, dopamine EC80 | P14416 | inhibition, % at 10 µM; in the data active means inhibition above about 30%; inactive means below that, where a call was filed; further: 0% is about no effect
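Compounds are added to dye-loaded, induced HEK293 T-REx cells coupled to calcium release via D2; after a 3 min kinetic read an EC80 dopamine stimulus is given and fluorescence is recorded for 3 more min.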
D2 PAM-2: positively modulates the human D2 dopamine receptor allosterically; P14416; HEK293 T-REx D2, calcium flux, EC20 dopamine potentiation; potentiation, % at 10 µM; 340,000 compounds, 0.34% hits; AID 485347;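 active means potentiation over 3 SD above the plate norm, cut at about 30% in these data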; further: 0% is about no effect
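Potentiation of an EC20 dopamine calcium response measured kinetically over 180 s, after a preceding 180 s compound-only read flagging agonists. Cells: inducible Hek293 Trex D2 line, 4000/well, cultured overnight at 30 C before dye loading.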
* = called active by the depositor; ? = inconclusive; . = not tested or not shown; ! = not active in a repeat.

SMILES | D2 ag-1 | D2 ag-2 | D2 PAM-1 | D2 antag | D2 PAM-2
O=C1c2cccc(Cl)c2C(=O)N1c1ccccn1 | -3 | . | -2 | . | .
C[C@@H]1CN([C@@H](C)CO)C(=O)CCCn2nncc2CO[C@@H]1CN(C)S(=O)(=O)c1cn(C)cn1 | -9 | . | 1 | . | .
Cc1nonc1C(=O)N/N=C/c1cccc(O)c1 | -5 | -1 | -1 | 33* | 15
c1ccc(Cc2nnc3sc(-c4cccs4)nn23)cc1 | -2 | -1 | 1 | 73* | -10
Cc1ccc(/C(N)=N/OC(=O)N2c3ccccc3Sc3ccccc32)cc1 | ? | . | 101* | . | .
Cc1[nH]c2ccccc2c1C(=O)C(=O)NC1CC(=O)N(c2cccc(F)c2)C1 (configuration not stated) | . | 1 | . | . | 7
CCCn1c(N)c(N(CCOC)C(=O)c2ccccc2)c(=O)[nH]c1=O | -1 | 1 | -1 | 55* | -11
CCCCN1C(=O)C(O)=C(C(C)=O)C1c1ccccc1 (configuration not stated) | -1 | -1 | 9 | -11 | -1
CC[n+]1c(/C=C/N(C)c2ccccc2)oc2ccc(Cl)cc21 | ? | -2 | 59* | -10 | 12
c1ccc(-n2ncc3c(NC4CCCCCC4)ncnc32)cc1 | -3 | 0 | -3 | 46* | -2
COc1ccc(NC(=O)c2nnn(Cc3nc(-c4cc(OC)c(OC)c(OC)c4)oc3C)c2C)cc1Cl | . | 0 | . | . | -10
COc1ccc(C(=O)c2sc3nc(-c4ccc(F)cc4)ccc3c2N)cc1 | . | 0 | . | . | -9
Cc1cccc(C)c1NC(=O)CN1C(=O)C2CC=CCC2C1=O (configuration not stated) | -6 | 0 | 1 | 57* | -4
Cc1[nH]c(=O)[nH]c(=S)c1C(=O)Nc1ccc(Cl)c(Cl)c1 | -5 | . | -9 | . | .
COCCNC(=O)CNC(=O)c1nn(-c2ccc(OC)c(Cl)c2)c(=O)c2ccccc12 | -4 | 0 | -4 | 18 | 5
Cc1oc2cc3oc(=O)c(CCC(=O)NCCCC(=O)O)c(C)c3cc2c1C | -4 | 0 | -12 | 33* | -7
O=C(Nc1ccc(Cl)cc1F)c1oc(=O)c2ccccc2c1-c1ccccc1 | . | 0 | . | . | 27
Nc1cc(OCC(F)(F)F)cc([N+](=O)[O-])c1 | 0 | -2 | -10 | -1 | 10
COc1ccc2nc(NC(=O)C3CCN(S(=O)(=O)c4cnc[nH]4)CC3)sc2c1 | -1 | 0 | -7 | 32* | 16
CCOc1cc(CNc2ncnc3nc[nH]c23)ccc1OC | -4 | -1 | -2 | 38* | -12
CCN(Cc1ccc2c(c1)OCCO2)C(=O)CN1C(=O)NC2(CCCCC2)C1=O | -2 | 1 | -3 | 41* | 4
COc1ccc(Cn2c(-c3ccc(C)cc3)nc3c(c(=O)c4ccccc4n3C)c2=O)cc1 | -3 | 0 | -12 | 37* | -3
COC(=O)COc1ccc2c(-c3cccc([N+](=O)[O-])c3)cc(=O)oc2c1 | 1 | 1 | 19 | 50* | -7
COc1ccccc1C(=O)O/N=C(/c1ccncc1)c1ccc([N+](=O)[O-])cc1 | ? | 1 | 100* | -8 | 4
O=C(NCCCN1CCN(c2cccc(Cl)c2)CC1)c1ccc(N2CCCC2=O)cc1 | 3 | 0 | -2 | -14 | -2
SMILES | D2 ag-1 | D2 ag-2 | D2 PAM-1 | D2 antag | D2 PAM-2
Cc1cccc(NC(=O)CSc2cn(CC(=O)N3CCC(C)CC3)c3ccccc23)c1C | . | 0 | . | . | 6
O=C(O)CCCC(=O)Nc1nc2n(n1)C(c1ccc(F)cc1)CC(c1ccc(Cl)cc1)N2 (configuration not stated) | -3 | -1 | -9 | 32* | -8
Cc1ccccc1NC(=O)Cn1c(=O)n(CCCCCC(=O)NCc2ccc3c(c2)OCO3)c(=O)c2sccc21 | . | 0 | . | . | -3
CCOCCCNC(=O)c1ccc(CN2CCc3ccccc3C2)cc1 | 0 | . | -38 | . | .
CC(=O)/C(=N\Nc1ccccc1)Oc1ccc([N+](=O)[O-])cc1 | 0 | 0 | 1 | 11 | 34*
Cc1ccc(-c2cn(-c3ccccc3)c(SCC(N)=O)n2)cc1C | -3 | -1 | 6 | 10 | -7
CN1CCC/C1=C/C=C1\SC(=S)NC1=O | -6 | 50* | -31 | 8 | 6
COc1cc(OC)cc(-c2nnc(SCC(=O)N(C(C)C)C(C)C)o2)c1 | -1 | 1 | -4 | -1 | 0
CCCOc1cccc(C(=O)NCCNC(=O)c2ccco2)c1 | -5 | -1 | 1 | 57* | 11
O=C(NC1CC2CCC(C1)N2Cc1ccccc1)c1ccccc1Br (configuration not stated) | 1 | 0 | -82 | 67* | -22
[S-]C(=Nc1ccc(Cl)cc1)N[n+]1ccccc1 | -8 | -2 | -5 | 62* | 13
COc1ccc(C2=NN(C(=O)CSc3ncccn3)C(c3ccc(C)cc3)C2)cc1 (configuration not stated) | -2 | -1 | -24 | -18 | 10
CCOc1ccccc1N1CCN(CC(O)COCc2cccs2)CC1 (configuration not stated) | -3 | 8 | -19 | 68* | -28
Cc1ccc(C(=O)NN2C(=O)c3ccc(S(=O)(=O)c4ccc(C(=O)O)cc4)cc3C2=O)cc1 | -20 | 1 | -26 | 63* | -14
CCCn1c(Nc2cccc(OC)c2)nc2ccccc21 | 3 | -1 | -5 | 39* | 4
C=CCn1c(SCn2nnc3ccccc3c2=O)nnc1-c1ccc(F)cc1 | 2 | 0 | -1 | -6 | 8
Cc1c(NC(=O)c2cccnc2Cl)c(=O)n(-c2ccccc2)n1C | -5 | 0 | -6 | 36* | -8
Cc1cccc(NC(=O)c2cc(S(=O)(=O)NCc3ccc4c(c3)OCO4)ccc2F)c1C | . | 1 | . | . | -9
CCOC(=O)C(=O)N(C)c1c(CC)nc2c(OCc3ccc(OC)cc3)cccn12 | -3 | . | -3 | . | .
COc1cc(Cl)c(C)cc1NC(=O)COC(=O)C1=COCCO1 | -5 | -1 | -6 | 32* | -9
COc1cccc(-c2cc(C(F)(F)F)n3ncc(C(=O)N4CCc5ccccc5C4)c3n2)c1 | -6 | -2 | -3 | 50* | 5
Cc1ccccc1C(=O)NC1CC2CCC(C1)N2Cc1ccccc1 (configuration not stated) | -5 | 0 | -1 | 72* | -24
O=C(CN1CCN(c2ccccn2)CC1)Nc1ccc(OC(F)(F)F)cc1 | 9 | 16 | 1 | -24 | -11
CC1=Nc2ccc(C)cc2/C1=C/c1c(N)n2oc(C)cc2nc1=O | -2 | 1 | -3 | 61*! | 4
CN1CCN(C(=O)CSc2nc(-c3cccs3)ccc2C#N)CC1 | 2 | -1 | -5 | -5 | 37*
CC1CCN(S(=O)(=O)c2cccc(C(=O)NCC3CCCO3)c2)CC1 (configuration not stated) | 4 | 0 | -5 | -8 | -7
COC(=O)c1ccc(CNC(=O)C(C)N=C2NS(=O)(=O)c3ccccc32)cc1 (configuration not stated) | -3 | 0 | -38 | 44* | -21
Cc1ccc(S(=O)(=O)N2CCN(C(=O)c3ccc(N4CCC(C)CC4)c([N+](=O)[O-])c3)CC2)cc1 | -1 | . | -12 | . | .
